Assay outcomes as filed in PubChem.
GALR2 agonist: GALR2 (human) receptor agonism. GALR2-expressing cells, agonist activation read-out. activation, % (concentration not given with the values). actives 0.48% (n = 140,000). AID 803; in the data active = activation above about 5%, passing the limit was not always enough
Target sequence (O43603 whole entry, looked up): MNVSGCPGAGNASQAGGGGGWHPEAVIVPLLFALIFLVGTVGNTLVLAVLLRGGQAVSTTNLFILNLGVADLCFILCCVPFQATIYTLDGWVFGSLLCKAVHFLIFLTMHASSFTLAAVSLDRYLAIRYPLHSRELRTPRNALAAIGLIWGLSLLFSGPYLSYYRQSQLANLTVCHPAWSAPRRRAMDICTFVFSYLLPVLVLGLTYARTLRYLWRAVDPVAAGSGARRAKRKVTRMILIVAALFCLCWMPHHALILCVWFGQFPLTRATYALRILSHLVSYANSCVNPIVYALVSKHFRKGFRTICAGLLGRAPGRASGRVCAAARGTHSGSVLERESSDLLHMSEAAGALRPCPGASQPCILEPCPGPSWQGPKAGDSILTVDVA
GALR2 blocker: antagonists of human galanin receptor 2 (GALR2); O43603; GALR2-expressing cells, antagonist mode; inhibition, % at 4 µM; actives 0.39% (n = 140,000); AID 828; in the data active = inhibition above about 27%;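 also: cells stimulated with galanin 1-16 at roughly its EC80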
S1P2 blocker: S1P2 (human) receptor antagonism; O95136; cell-based S1P2 antagonist assay, inhibition at 5 uM; inhibition, % at 5 µM; actives 0.21% (n = 97,000); AID 736; in the data active = inhibition above about 45%;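 also: CRE beta-lactamase reporter cells expressing human S1P2 stimulated with S1P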
Target sequence (O95136 whole entry, looked up): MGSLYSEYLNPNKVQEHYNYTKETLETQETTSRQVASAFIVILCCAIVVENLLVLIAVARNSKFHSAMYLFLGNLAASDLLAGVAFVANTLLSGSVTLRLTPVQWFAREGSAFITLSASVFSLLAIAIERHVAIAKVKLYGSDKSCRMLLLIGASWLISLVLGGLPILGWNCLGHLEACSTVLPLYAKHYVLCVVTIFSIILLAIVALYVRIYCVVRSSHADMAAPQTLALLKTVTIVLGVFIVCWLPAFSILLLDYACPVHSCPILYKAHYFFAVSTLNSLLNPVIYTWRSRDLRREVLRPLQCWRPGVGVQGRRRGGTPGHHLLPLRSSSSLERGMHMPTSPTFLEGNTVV
Mac1 fbg enh: increases human CD11b/CD18 adhesion to fibrinogen; P05107+P11215; K562 CD11b/CD18 adhesion to fibrinogen, ATPlite luminescence; activation, % at 10 µM; actives 0.07% (n = 93,000);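 active = 10 µM primary screen giving 50% or more activity, confirmed by 40% or more on retest at that dose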
CD11b adhes inh: CD11b/CD18-fibrinogen binding inhibition; P05107+P11215; K562 CD11b/CD18 adhesion to fibrinogen, ATPlite luminescence; Mn2+ added to activate the integrin; inhibition, % at 10 µM; actives 0.54% (n = 93,000); AID 1497;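 active = primary inhibition of 50% or more at 10 µM, then 40% or more on retest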
S1P2 agonist: activates the human S1P2 receptor; actives 0.46% (n = 97,000); S1P2-expressing cell line, agonist reporter read-out; activation, % at 4.5 µM; AID 729; in the data active = activation above about 16%
GALR2 agon conf: GALR2 (human) agonism confirmed | activation, % at 5.6 µM | actives 10% (n = 460) | AID 864 | shares compounds with GALR2 agonist | GALR2-expressing cells, agonist activation; in the data active = activation above about 8.4%
BLA act counter: counter-screen for GALR2 agonists: beta-lactamase reporter activators | AID 865 | actives 10% (n = 460) | activation, % at 5.6 µM | shares compounds with GALR2 agonist | CHO NFAT-bla reporter, beta-lactamase FRET activation;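 active = activation above the screen-wide mean activation plus 3 SD, cut at about 8% in these data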
Of the large screens only hits and unclear results are named; the others gave an inactive call (follow-up assays come after a bar, where shown). This is a sample that favours compounds with a hit; in the whole collection about 1.5% have one here.

Cc1ccc(S(=O)(=O)c2cc3c(=O)n4cc(C)ccc4nc3n(CC3CCCO3)c2=N)cc1 (stereo unspecified)	none (no result: GALR2 agonist, GALR2 blocker, S1P2 blocker, S1P2 agonist)
S=c1[nH]nc(-c2cc3c(s2)-c2ccccc2CC3)o1	CD11b adhes inh 64 | GALR2 agon conf inactive | BLA act counter inactive
Cc1ccc(-c2cc3cccc[n+]3cc2-c2ccc(C)cc2)cc1	none (no result: S1P2 blocker, Mac1 fbg enh, CD11b adhes inh, S1P2 agonist)
CC1=C(C)CC(C(=O)NNC(=O)c2cccc(Cl)c2)C(C(=O)O)C1 (stereo unspecified)	GALR2 agonist 8.2 (no result: S1P2 blocker, Mac1 fbg enh, CD11b adhes inh, S1P2 agonist) | GALR2 agon conf inactive | BLA act counter inactive
CC(C)(C)c1ccc(S(=O)(=O)Nc2cccnc2)cc1	none
CC(=O)c1ccc(OCCCC(=O)OCC(=O)N2CCN(c3ccccc3)CC2)cc1	GALR2 agonist 68 | GALR2 agon conf inactive | BLA act counter inactive
CSc1nc(N(CCO)CCO)c2sc3nc(-c4ccco4)c4c(c3c2n1)CCC4	none (no result: S1P2 blocker, S1P2 agonist)
CCOC(=O)c1ccc(NC(=S)N2CCSC2c2ccc(OC)cc2)cc1 (stereo unspecified)	none (no result: S1P2 blocker, Mac1 fbg enh, CD11b adhes inh, S1P2 agonist)
CCOC(=O)c1cc2c(=O)n3ccccc3nc2n(C(C)C)c1=NC(=O)c1ccncc1	S1P2 agonist 18
O=C(CCCOc1ccccc1)N1CCN(c2ccccc2)CC1	none
CC1(C)CC(=O)C2=C(C1)N(CCN1CCOCC1)C1=C(C(=O)CC(C)(C)C1)C2c1cccc(Cl)c1	none (no result: Mac1 fbg enh, CD11b adhes inh) | GALR2 agon conf inactive | BLA act counter inactive
CC(=O)Nc1ccc(S(=O)(=O)c2c(N)n(CCN3CCOCC3)c3nc4ccccc4nc23)cc1	none (no result: S1P2 blocker, S1P2 agonist)
O=C(Nc1ccccc1N1CCOCC1)C1CCN(S(=O)(=O)c2ccccc2F)CC1	none (no result: S1P2 blocker, Mac1 fbg enh, CD11b adhes inh, S1P2 agonist)
O=C(N/C(=C/c1cn(-c2ccccc2)nc1-c1ccccc1)C(=O)N1CCOCC1)c1ccc(Cl)cc1Cl	none (no result: S1P2 blocker, Mac1 fbg enh, CD11b adhes inh, S1P2 agonist)
CCCn1nnnc1NC(=O)COc1ccc(CC)cc1	none (no result: S1P2 blocker, Mac1 fbg enh, CD11b adhes inh, S1P2 agonist)
COc1ccc(OC)c(CN2CCCC(C(=O)N3CCCCC3)C2)c1 (stereo unspecified)	GALR2 agonist 72.1 | GALR2 agon conf inactive | BLA act counter inactive
CC(C)(C)C1CCc2c(C(=O)NNC(=O)CCCC(=O)O)csc2C1 (stereo unspecified)	none (no result: S1P2 blocker, Mac1 fbg enh, CD11b adhes inh, S1P2 agonist)
O=C(COc1ccc(/C=N/NC(=O)C(=O)N2CCCCCC2)cc1)Nc1ccccc1Cl	none (no result: S1P2 blocker, Mac1 fbg enh, CD11b adhes inh, S1P2 agonist)
CCN=C(NC#N)SCc1c(F)cccc1Cl	none (no result: S1P2 blocker, Mac1 fbg enh, CD11b adhes inh, S1P2 agonist)
N=c1c(S(=O)(=O)c2ccccc2)cc2c(=O)n3ccccc3nc2n1CC1CCCO1 (stereo unspecified)	none | GALR2 agon conf inactive | BLA act counter inactive
O=C(Cc1sc(-c2ccccc2Cl)nc1-c1ccccc1)Nc1ccccc1	GALR2 agonist 26 | GALR2 agon conf inactive | BLA act counter inactive
O=C(Nc1ccc2c(c1)OCCO2)c1coc2ccccc2c1=O	CD11b adhes inh 52 (no result: S1P2 blocker, S1P2 agonist)
CCCn1c(OC)nc2c1c(=O)n(C)c(=O)n2C	none (no result: S1P2 blocker, S1P2 agonist)
COC(=O)c1ccccc1NC(=O)c1cccc(NC(=O)c2ccc(Br)o2)c1C	none
CCCCCCc1cc2cc(S(=O)(=O)c3ccc(Cl)cc3)c(=O)oc2cc1O	GALR2 agonist 20 (no result: S1P2 blocker, Mac1 fbg enh, CD11b adhes inh, S1P2 agonist) | GALR2 agon conf 15 | BLA act counter 46
CCOC(=O)c1cc2nc(Nc3ccc(OC)cc3)sc2s1	none | GALR2 agon conf inactive | BLA act counter inactive
COc1ccc(NC(=O)CCCc2c[nH]c3ccccc23)cc1OC	none (no result: S1P2 blocker, S1P2 agonist)
CCOC(=O)C1=CN(C)C=C(C(=O)OCC)C1c1ccsc1	none | GALR2 agon conf inactive | BLA act counter inactive
CSc1nc(SCCO)c2sc3nc(-c4ccco4)c4c(c3c2n1)CC(C)(C)OC4	GALR2 agonist 6.3
Cc1ncsc1CCOC(=O)C1C2CC3CC(C2)CC1C3 (stereo unspecified)	none (no result: S1P2 blocker, Mac1 fbg enh, CD11b adhes inh, S1P2 agonist)
CC(C)N1C(=O)/C(=C\c2nc3ccccc3c(=O)n2-c2ccccc2)c2ccccc21	GALR2 agonist 40.9 (no result: S1P2 blocker, Mac1 fbg enh, CD11b adhes inh, S1P2 agonist) | GALR2 agon conf inactive | BLA act counter inactive
Clc1ccc(CCNc2ncnc3nc[nH]c23)cc1	CD11b adhes inh 60
Cc1ccc(-n2nc3c([n+]2[O-])CCc2c-3no[n+]2[O-])cc1	GALR2 blocker 49 (no result: S1P2 blocker, S1P2 agonist)
O=C1c2ccccc2-c2c1cccc2C(=O)N1CCOCC1	none (no result: Mac1 fbg enh, CD11b adhes inh)
COc1ccc(OC)c2sc(NC(=O)c3ccc(Cl)s3)nc12	none
COc1cc(Cn2c(N)c(C#N)c3nc4ccccc4nc32)cc(OC)c1	GALR2 agonist 13
COCCn1c(N)c(C#N)c2nc3ccccc3nc21	none
O=C(CCCn1c(=S)[nH]c2cc3c(cc2c1=O)OCO3)N1CCN(c2ccccc2F)CC1	S1P2 agonist 31
Cc1cccc(N2CCN(C(=O)COc3cccc4c3OC(C)(C)C4)CC2)c1C	none (no result: S1P2 blocker, S1P2 agonist)
CCOC(=O)c1cc2c(=O)n3ccccc3nc2n(CCCOC)c1=NC(=O)C(C)(C)C	GALR2 agonist 12, S1P2 agonist 33 (no result: Mac1 fbg enh, CD11b adhes inh)
CCOC(=O)/C=c1\s/c(=C\c2ccc(C)cc2)c(=O)n1CC(=O)NCc1ccco1	GALR2 agonist 8.2 (no result: S1P2 blocker, Mac1 fbg enh, CD11b adhes inh, S1P2 agonist) | GALR2 agon conf inactive | BLA act counter inactive
O=S(=O)(Nc1cc2nc3ccccc3nc2n1Cc1ccccc1)c1ccc(Cl)cc1	GALR2 agonist 14 (no result: S1P2 blocker, Mac1 fbg enh, CD11b adhes inh, S1P2 agonist) | GALR2 agon conf inactive | BLA act counter inactive
CCC(Oc1ccccc1)C(=O)Nc1nnc(C(F)(F)F)s1 (stereo unspecified)	CD11b adhes inh 74
O=C(O)C(Cc1ccccc1)N1Cc2ccccc2C1=O (stereo unspecified)	none | GALR2 agon conf inactive | BLA act counter inactive
CSc1c(CC(=O)Nc2ccc(F)cc2)n(Cc2ccccc2)c2ccccc12	none (no result: S1P2 blocker, S1P2 agonist)
O=S(=O)(Nc1cccnc1)c1ccc(Cl)cc1	GALR2 agonist 80 | GALR2 agon conf inactive | BLA act counter inactive
Cc1nc(SCc2cccc(F)c2)[nH]c(=O)c1C#N	GALR2 agonist 154 | GALR2 agon conf inactive | BLA act counter inactive
CCNC(=S)N(Cc1ccc2c(c1)OCO2)C1CC(=O)N(c2ccc(F)cc2)C1=O (stereo unspecified)	none | GALR2 agon conf inactive | BLA act counter inactive
CCN(CC)c1ccc2cc(S(=O)(=O)c3ccc(Cl)cc3)c(=O)oc2c1	GALR2 agonist 43 (no result: S1P2 blocker, Mac1 fbg enh, CD11b adhes inh, S1P2 agonist) | GALR2 agon conf 16 | BLA act counter 29
Cc1cccc(N2CCN(C(=O)c3c(C)nn(Cc4ccccc4Cl)c3C)CC2)c1C	CD11b adhes inh 52
CC(C)[C@H](NS(=O)(=O)c1ccccc1)C(=O)OCC(=O)N1N=C(c2ccc(Cl)cc2)CC1c1ccco1 (stereo partly specified)	none (no result: S1P2 blocker, Mac1 fbg enh, CD11b adhes inh, S1P2 agonist)
CN(Cc1nc(-c2ccccn2)no1)S(=O)(=O)c1ccccc1	none | GALR2 agon conf inactive | BLA act counter inactive
Cc1ccc(NC(=O)ON=C2CCCC2)cc1	none (no result: S1P2 blocker, S1P2 agonist)
CCNC(=O)n1nccc1C(C)Oc1cccc(C(F)(F)F)c1 (stereo unspecified)	none (no result: Mac1 fbg enh, CD11b adhes inh)
CCN(CC(=O)Nc1c(C(=O)OC)[nH]c2ccc(Cl)cc12)c1ccc2c(c1)OCO2	none
